Records with an inconclusive call do not appear. The source made the active and inactive calls. Unless noted, the call rests on the fitted dose curve; in most records, active means well fitted curve in the direction sought with a large enough effect; inconclusive means small, poorly fitted or top-dose-only effect, or another doubt; inactive means no such curve, though single readings can be large; an effect the other way counts as inactive or inconclusive.
How the values were obtained:
[1] = Cell Viability - BJ (AID 421; calls by dose curve;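 further: potency means the concentration at half of the fitted maximal effect; cells exposed to compound for 40 hours at 37 °C before readout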); conditions: BJ fibroblast viability, qHTS
How it was run: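 Normal human BJ foreskin fibroblasts, 1500/well in complete medium, treated 40 hr at 37 °C. Cellular ATP by CellTiter-Glo luminescence; normalized to DMSO and 100 uM tamoxifen, AC50 from Hill fit.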

[2] = Cell Viability - Jurkat (AID 426;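 active means dose-dependent loss of cell ATP signal giving a full or clear fitted curve, ranked by lower potency value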; further: potency means the concentration at half of the fitted maximal effect); conditions: qHTS
How it was run: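 Jurkat (Clone E6-1) cells, 5000/well in complete medium, exposed to compounds for 40 hr at 37C; intracellular ATP measured by CellTiter-Glo luminescence after 20 min at room temperature. AC50 from Hill fits.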

[3] = Cell Viability - Hek293 (AID 427;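 active means compounds whose dose-response curve shows a full or clear partial loss of cell viability, called from curve shape rather than a numeric limit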;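 further: potency means the concentration at half of the fitted maximal effect; cells exposed to compound for 40 hours at 37 °C before reading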); conditions: qHTS
How it was run: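 HEK293 cells in complete medium were exposed to compound for 40 hr at 37 °C, then cellular ATP was read by CellTiter-Glo luminescence. Data were normalized to DMSO (basal) and 100 uM tamoxifen (100% inhibition), and AC50 came from Hill fits.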

[4] = Cell Viability - HepG2 (AID 433; calls by dose curve;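 further: potency means the concentration at half of the fitted maximal effect; potency for ATP loss meaning cytotoxicity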); conditions: qHTS
How it was run: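 HepG2 hepatocellular carcinoma cells (1500/well) were treated with compounds for 40 h at 37 °C in complete medium; intracellular ATP was read by CellTiter-Glo luminescence. Data were normalized to DMSO and 100 uM tamoxifen, and AC50 came from Hill fits.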

[5] = Cell Viability - MRC5 (AID 434; calls by dose curve;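 further: potency means the concentration at half of the fitted maximal effect; potency reflects cytotoxicity seen as loss of intracellular ATP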); conditions: MRC5 lung fibroblast viability, qHTS
How it was run: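 MRC5 normal human lung fibroblasts (1500/well) were treated with compounds for 40 hr at 37 °C in complete medium, and viable cells were measured as intracellular ATP by CellTiter-Glo luminescence. AC50 came from Hill fits, normalized to DMSO and 100 uM tamoxifen.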

[6] = Cell Viability - SK-N-SH (AID 435; calls by dose curve;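 further: potency means the concentration at half of the fitted maximal effect; compound exposure lasted 40 h at 37 °C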); conditions: SK-N-SH neuroblastoma cell viability qHTS
How it was run: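 SK-N-SH human neuroblastoma cells (1500/well) were exposed to compounds in complete medium for 40 h at 37 °C, and intracellular ATP was then measured by CellTiter-Glo luminescence. AC50 was taken from Hill fits, normalized to DMSO and 100 uM tamoxifen.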

[7] = target: Mitogen-activated protein kinase 10 (Mus musculus) (UniProt Q61831); experiment: JNK3 AlphaScreen Assay (AID 530; active means well fitted curve in either direction with a large enough effect, not every such curve was filed as active;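 further: kinase came from lysate of stimulated human HepG2 cells; signal reports phosphorylation of biotinylated GST-cJun 1-79 at Ser73 with 10 µM ATP; on the % scale 0 is the no-effect control and ±100 the full control effect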); conditions: JNK3 lysate, c-Jun phosphorylation; series mostly up to 57.1 µM
How it was run: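 Inhibitors reduce antibody binding to phosphorylated biotin-cJun, lowering AlphaScreen luminescence. Lysates from HepG2 cells pre-activated by IL-1beta plus TNF-alpha supplied JNK3; compounds were titrated.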

[8] = Cell Viability - N2a (AID 540); conditions: N2a mouse neuroblastoma cell viability; activity change, negative = cytotoxicity: at 92.2 µM (top of the series);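 further: plate controls were DMSO alone for no effect and tamoxifen control for full effect; nearly all actives have a fitted effect of over 45% in size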
How it was run: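 Mouse neuroblastoma N2a cells, 1500/well, exposed to compounds 40 h at 37 °C in complete medium. Viability measured as cellular ATP by CellTiter-Glo luminescence; AC50 from Hill fits of concentration-response.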

[9] = Cell Viability - NIH 3T3 (AID 541); conditions: NIH 3T3 cell viability, qHTS; activity change, negative = cytotoxicity: at 92.2 µM (top of the series);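 further: plate controls were DMSO alone for no effect and tamoxifen positive control for full effect; nearly all actives have a fitted effect of over 25% in size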
How it was run: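 Mouse NIH 3T3 fibroblasts, 1000 cells/well, rested 5 hr at 37 °C, then exposed to compound for 40 hr at 37 °C in complete medium. Viability read as intracellular ATP by CellTiter-Glo luminescence; AC50 from Hill-equation fits of concentration-response data.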

[10] = Cell Viability - HUV-EC-C (AID 542); conditions: HUV-EC-C endothelial cell viability, qHTS; series mostly up to 92.2 µM; further: on the % scale 0 is the no-effect control and ±100 the full control effect; nearly all actives have a fitted effect of over 35% in size
How it was run: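 HUV-EC-C human vascular endothelial cells, 1000/well, exposed to compound for 40 hr at 37 °C in complete medium. Intracellular ATP was read by CellTiter-Glo luminescence. AC50 came from Hill-equation fits of concentration-response data.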

[11] = Cell Viability - H-4-II-E (AID 543); conditions: H-4-II-E rat hepatoma viability; series mostly up to 92.2 µM; further: on the % scale 0 is the no-effect control and ±100 the full control effect; nearly all actives have a fitted effect of over 35% in size
How it was run: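 Rat hepatoma H-4-II-E cells, 1500 per well, treated 40 h at 37 °C in complete medium. Cellular ATP read by CellTiter-Glo luminescence; AC50 from Hill fits of concentration-response.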

[12] = Cell Viability - SH-SY5Y (AID 544); conditions: SH-SY5Y neuroblastoma cell viability; viability change, negative = cytotoxic: at 92.2 µM (top of the series); further: nearly all actives have a fitted effect of over 55% in size
How it was run: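 SH-SY5Y human neuroblastoma cells (1500/well) incubated 5 h, then compound-treated 40 h at 37 °C in complete medium. Viability read as intracellular ATP by CellTiter-Glo luminescence after 20 min; AC50 from Hill-equation fits of qHTS concentration-response.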

[13] = Cell Viability - Renal Proximal Tubule (AID 545); conditions: renal proximal tubule cells viability, primary cells of rat origin; series mostly up to 91.7 µM; further: nearly all actives have a fitted effect of over 40% in size
How it was run: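 Primary rat renal proximal tubule cells (1000/well) were treated with compounds for 40 hr at 37 °C in complete medium. Intracellular ATP was measured by CellTiter-Glo luminescence, and AC50 values came from Hill-equation fits of concentration-response data.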

[14] = Cell Viability - Mesenchymal (AID 546); conditions: mesenchymal cells viability, qHTS; series mostly up to 91.7 µM;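 further: cells exposed to compound for 40 hours before reading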
How it was run: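 Normal human renal glomerulus-derived kidney mesenchymal cells, 1000 per well in complete medium, were treated with compounds for 40 hr at 37 °C. Viability was read as intracellular ATP by CellTiter-Glo luminescence; AC50 values came from Hill-equation fits of qHTS concentration-response data.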

[15] = Cellular Toxicity (caspase-3) HepG2 (AID 654); conditions: HepG2 caspase-3 activation, luminescence; series mostly up to 92.2 µM;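 further: cells exposed to compound for 16 hours before reading; 0% = DMSO alone and 100% = caspase signal from 100 µM tamoxifen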
How it was run: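 HepG2 cells (1500/well) were treated 16 h at 37 °C in complete medium, then caspase 3/7 activity was read by Caspase-Glo luminescence. Data were normalized to DMSO and 100 uM tamoxifen; AC50 came from Hill-equation fits of qHTS concentration-response.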

[16] = Cellular Toxicity (caspase-3) Jurkat (AID 655); conditions: Jurkat caspase-3 activation, luminescence; caspase-3 activation: at 92.2 µM (top of the series), DMSO = 0%, tamoxifen = 100%;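 further: cells exposed to compound for 16 h at 37 °C before reading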
How it was run: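 Jurkat cells (5000/well) in complete medium were treated with compounds for 16 hr at 37 °C, then Caspase-Glo 3/7 luminescence was read after 20 min at room temperature. Data normalized to DMSO (basal) and 100 uM tamoxifen (100%); AC50 from Hill fit.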

[17] = Cellular Toxicity (caspase-3) HUV-EC-C (AID 656); conditions: HUV-EC-C cells, caspase-3 activation (apoptosis), vehicle = 0, 100 µM tamoxifen = 100%; series mostly up to 92.2 µM
How it was run: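 HUV-EC-C endothelial cells, 1000/well, were pre-incubated 5 hr at 37°C, then exposed to compounds for 16 hr at 37°C. Caspase-Glo 3/7 luminescence was read after 20 min at room temperature. AC50 came from Hill fits, normalized to DMSO and 100 uM tamoxifen.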

[18] = Cellular Toxicity (caspase-3) SHSY5Y (AID 657); conditions: SH-SY5Y caspase-3 activation, DMSO zero, 10 µM staurosporine = 100%; series mostly up to 91.7 µM
How it was run: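 SH-SY5Y human neuroblastoma cells (1500/well) were treated with compounds for 16 h at 37 °C, then Caspase-Glo 3/7 luminescence was read after 1 h at room temperature. Data normalized to DMSO and 10 uM staurosporine; AC50 from Hill fits.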

[19] = Cellular Toxicity (caspase-3) BJ (AID 658); conditions: BJ fibroblasts, luminescence, normalized: DMSO 0%, staurosporine 100%; series mostly up to 91.7 µM
How it was run: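 Luminescent aminoluciferin-substrate cleavage reports caspase 3/7 activity in normal human BJ fibroblasts after 16 hr compound exposure at 37 °C. Normalized to DMSO (basal) and 10 uM staurosporine (100%); AC50 from Hill fit of concentration-response.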

[20] = Cellular Toxicity (caspase-3) MRC-5 (AID 659); conditions: MRC-5 cells, luminescence, normalized: DMSO 0%, 10 µM staurosporine 100%; series mostly up to 91.7 µM
How it was run: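 Luminescence from caspase-cleaved aminoluciferin substrate (Caspase-Glo 3/7, 1 hr RT) reports caspase 3/7 activity in MRC-5 lung fibroblasts after 16 hr compound exposure. Normalized to DMSO basal and 10 uM staurosporine as 100%; AC50 from Hill fits.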

CC=C(Cl)Cl
inactive: Potency [1] > 92 µM | Potency [2] > 92 µM | Potency [3] > 92 µM | Potency [4] > 92 µM | Potency [5] > 92 µM | Potency [6] > 92 µM | outcome [7] | activity change, negative = cytotoxicity [8] -2.96% | Potency [9] | Potency [10] | Potency [11] | Potency [12] | Potency [13] | Potency [14] | Potency [15] | caspase-3 activation [16] -0.538% | outcome [17] | outcome [18] | outcome [19] | outcome [20]

CC(O)COC(C)(C)C (stereo not drawn)
inactive: Potency [1] > 92 µM | Potency [2] > 92 µM | Potency [3] > 92 µM | Potency [4] > 92 µM | Potency [5] > 92 µM | Potency [6] > 92 µM | outcome [7] | activity change, negative = cytotoxicity [8] 1.08% | Potency [9] | Potency [10] | Potency [11] | Potency [12] | Potency [13] | Potency [14] | Potency [15] | caspase-3 activation [16] 0.633% | outcome [17] | outcome [18] | outcome [19] | outcome [20]

C=C(C)C(=O)OCC(C)O (stereo not drawn)
inactive: Potency [1] > 92 µM | Potency [2] > 92 µM | Potency [3] > 92 µM | Potency [4] > 92 µM | Potency [5] > 92 µM | Potency [6] > 92 µM | outcome [7] | activity change, negative = cytotoxicity [8] 6.96% | Potency [9] | Potency [10] | Potency [11] | Potency [12] | Potency [13] | Potency [14] | Potency [15] | caspase-3 activation [16] 1.29% | outcome [17] | outcome [18] | outcome [19] | outcome [20]

Cc1c(N)cccc1[N+](=O)[O-]
inactive: Potency [1] > 92 µM | Potency [2] > 92 µM | Potency [3] > 92 µM | Potency [4] > 92 µM | Potency [5] > 92 µM | Potency [6] > 92 µM | outcome [7] | activity change, negative = cytotoxicity [8] 3.87% | Potency [9] | Potency [10] | Potency [11] | Potency [12] | Potency [13] | Potency [14] | Potency [15] | caspase-3 activation [16] 2.77% | outcome [17] | outcome [18] | outcome [19]

CCC(C)(C)OC
inactive: Potency [1] > 92 µM | Potency [2] > 92 µM | Potency [3] > 92 µM | Potency [4] > 92 µM | Potency [5] > 92 µM | Potency [6] > 92 µM | outcome [7] | activity change, negative = cytotoxicity [8] -20.8% | Potency [9] | Potency [10] | Potency [11] | Potency [12] | Potency [13] | Potency [14] | Potency [15] | caspase-3 activation [16] 1.32% | outcome [17] | outcome [18] | outcome [19] | outcome [20]

O=C1C=CCCC1
inactive: Potency [1] > 92 µM | Potency [2] > 92 µM | Potency [3] > 92 µM | Potency [4] > 92 µM | Potency [5] > 92 µM | Potency [6] > 92 µM | outcome [7] | activity change, negative = cytotoxicity [8] 3.2% | Potency [9] | Potency [10] | Potency [11] | Potency [12] | Potency [13] | Potency [14] | Potency [15] | caspase-3 activation [16] -0.0925% | outcome [17] | outcome [18] | outcome [19] | outcome [20]

CCOc1cccc(N)c1
inactive: Potency [1] > 92 µM | Potency [2] > 92 µM | Potency [3] > 92 µM | Potency [4] > 92 µM | Potency [5] > 92 µM | Potency [6] > 92 µM | outcome [7] | activity change, negative = cytotoxicity [8] 4.96% | Potency [9] | Potency [10] | Potency [11] | Potency [12] | Potency [13] | Potency [14] | Potency [15] | caspase-3 activation [16] -1.1% | outcome [17] | outcome [18] | outcome [19] | outcome [20]

FC(F)(F)c1cccc(Cl)c1
inactive: Potency [1] > 92 µM | Potency [2] > 92 µM | Potency [3] > 92 µM | Potency [4] > 92 µM | Potency [5] > 92 µM | Potency [6] > 92 µM | outcome [7] | activity change, negative = cytotoxicity [8] -8.83% | Potency [9] | Potency [10] | Potency [11] | Potency [12] | Potency [13] | Potency [14] | Potency [15] | caspase-3 activation [16] -0.146% | outcome [17] | outcome [18] | outcome [19] | outcome [20]

CC(C)N=C=NC(C)C
inactive: Potency [1] > 92 µM | Potency [2] > 92 µM | Potency [3] > 92 µM | Potency [4] > 92 µM | Potency [5] > 92 µM | Potency [6] > 92 µM | outcome [7] | activity change, negative = cytotoxicity [8] -6.55% | Potency [9] | Potency [10] | Potency [11] | Potency [12] | Potency [13] | Potency [14] | Potency [15] | caspase-3 activation [16] 2.33% | outcome [17] | outcome [18] | outcome [19] | outcome [20]

c1ccc2n[nH]nc2c1
inactive: Potency [1] > 92 µM | Potency [2] > 92 µM | Potency [3] > 92 µM | Potency [4] > 92 µM | Potency [5] > 92 µM | Potency [6] > 92 µM | outcome [7] | activity change, negative = cytotoxicity [8] -2.18% | Potency [9] | Potency [10] | Potency [11] | Potency [12] | Potency [13] | Potency [14] | Potency [15] | caspase-3 activation [16] 1.47% | outcome [17] | outcome [18] | outcome [19]

C=C(C)C(=O)OCCCCCCCCCC
inactive: Potency [1] > 92 µM | Potency [2] > 92 µM | Potency [3] > 92 µM | Potency [4] > 92 µM | Potency [5] > 92 µM | Potency [6] > 92 µM | outcome [7] | activity change, negative = cytotoxicity [8] 3.17% | Potency [9] | Potency [10] | Potency [11] | Potency [12] | Potency [13] | Potency [14] | Potency [15] | caspase-3 activation [16] -0.118% | outcome [17] | outcome [18] | outcome [19] | outcome [20]
